A short description of assay [1]: qHTS of pediatric cancer cell lines to identify multiple opportunities for drug repurposing: Primary screen for U-2 OS cells (AID 1347096). Also: nearly all actives have a fitted effect of over 50% in size. The procedure, abridged: (§1)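 Cells (500-1,000/well) in growth media were settled 5 h at 37 degrees C, then given compounds for 48 h. Viability was read as CellTiter-Glo luminescence. Primary runs used MIPE at 11 points (0.78 nM-46 µM) and NPC at 8 points (0.59 nM-46 µM); follow-ups used 11 points.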

Assay [2] is described as follows: qHTS of pediatric cancer cell lines to identify multiple opportunities for drug repurposing: Primary screen for Saos-2 cells (AID 1347097). Also: nearly all actives have a fitted effect of over 40% in size. Also: potency is read from the fitted curve at half-maximal effect. A digest of the protocol: (§2)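 Primary screen of approved and investigational compounds on cells in growth media at 37 degrees C, 5% CO2. MIPE set at 11-point and NPC set at 8-point dilutions; viability scored by ATP-based luminescence at 48 hours.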
For orientation: qHTS replaces the single test concentration by a dilution series.

Assay [3] can be described thus: qHTS of pediatric cancer cell lines to identify multiple opportunities for drug repurposing: Primary screen for SK-N-SH cells (AID 1347098). Also: nearly all actives have a fitted effect of over 65% in size. Also: potency is read from the fitted curve at half-maximal effect. A digest of the protocol: (§3)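 Cells (500-1,000/well) rested 5 h, then received compounds for 48 h; metabolically active cells were measured by CellTiter-Glo luminescence. Final concentrations spanned up to 46 µM (MIPE, 11-point) or 0.59 nM-46 µM (NPC, 8-point) in primary screens, 11-point in follow-ups.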

Assay [4] in a line: qHTS of pediatric cancer cell lines to identify multiple opportunities for drug repurposing: Primary screen for BT-12 cells (AID 1347101). Also: nearly all actives have a fitted effect of over 25% in size. Also: potency is read from the fitted curve at half-maximal effect. The procedure, abridged: as §3
Assay [5] is described as follows: qHTS of pediatric cancer cell lines to identify multiple opportunities for drug repurposing: Primary screen for OHS-50 cells (AID 1347103). Also: nearly all actives have a fitted effect of over 40% in size. Also: potency is read from the fitted curve at half-maximal effect. A digest of the protocol:
as §3

The nature of assay [6]: qHTS of pediatric cancer cell lines to identify multiple opportunities for drug repurposing: Primary screen for MG 63 (6-TG R) cells (AID 1347105). Also: nearly all actives have a fitted effect of over 50% in size. Also: potency is read from the fitted curve at half-maximal effect. The procedure, abridged:
as §2

Assay [7] is described as follows: qHTS of pediatric cancer cell lines to identify multiple opportunities for drug repurposing: Primary screen for control Hh wild type fibroblast cells (AID 1347106).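 Also: series mostly up to about 46 µM; a drop in luminescence marks cytotoxicity and a rise apparent proliferation; nearly all actives have a fitted effect of over 55% in size.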 A digest of the protocol: as §1
Assay [8] in a line: qHTS of pediatric cancer cell lines to identify multiple opportunities for drug repurposing: Primary screen for Rh30 cells (AID 1347107). Also: series mostly up to about 46 µM; nearly all actives have a fitted effect of over 75% in size. The procedure, abridged:
as §1

Assay [9] in a line: qHTS of pediatric cancer cell lines to identify multiple opportunities for drug repurposing: Primary screen for Rh41 cells (AID 1347108).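 Also: series mostly up to about 46 µM; luminescence drop marks cytotoxic hits; nearly all actives have a fitted effect of over 70% in size.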 The procedure, abridged: as §2
Assay [10] can be described thus: qHTS of pediatric cancer cell lines to identify multiple opportunities for drug repurposing: Primary screen for NB-EBc1 cells (AID 1347095). Also: potency is read from the fitted curve at half-maximal effect. The procedure, abridged: as §2
Assay [11] is described as follows: qHTS of pediatric cancer cell lines to identify multiple opportunities for drug repurposing: Primary screen for NB1643 cells (AID 1347099). Also: nearly all actives have a fitted effect of over 50% in size. Also: potency is read from the fitted curve at half-maximal effect. A digest of the protocol: as §2
Assay [12] is described as follows: qHTS of pediatric cancer cell lines to identify multiple opportunities for drug repurposing: Primary screen for Rh18 cells (AID 1347102). Also: nearly all actives have a fitted effect of over 65% in size. Also: potency is read from the fitted curve at half-maximal effect. The procedure, abridged:
as §1

Assay [13] can be described thus: qHTS of pediatric cancer cell lines to identify multiple opportunities for drug repurposing: Primary screen for LAN-5 cells (AID 1347100). Also: potency is read from the fitted curve at half-maximal effect. The procedure, abridged:
as §1

Assay [14] in a line: qHTS of pediatric cancer cell lines to identify multiple opportunities for drug repurposing: Primary screen for RD cells (AID 1347104). Also: nearly all actives have a fitted effect of over 55% in size. Also: potency is read from the fitted curve at half-maximal effect. A digest of the protocol:
as §2

Assay [15] is described as follows: qHTS of pediatric cancer cell lines to identify multiple opportunities for drug repurposing: Confirmatory screen for NB1643 cells (AID 1347109). Also: potency is read from the fitted curve at half-maximal effect; nearly all actives have a fitted effect of over 45% in size. A digest of the protocol:
as §1

Assay [16] is described as follows: qHTS of pediatric cancer cell lines to identify multiple opportunities for drug repurposing: Confirmatory screen for A673 cells (AID 1347110).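 Also: potency is read from the fitted curve at half-maximal effect; cells exposed to compound for 48 h before the viability read; nearly all actives have a fitted effect of over 65% in size.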 The procedure, abridged:
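Forty-eight-hour viability assay. Follow-up compounds ran at 11-point dilutions; positive control bortezomib at 2.3 uM final, neutral control DMSO.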

The nature of assay [17]: qHTS of pediatric cancer cell lines to identify multiple opportunities for drug repurposing: Confirmatory screen for SK-N-MC cells (AID 1347111).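 Also: potency is read from the fitted curve at half-maximal effect; cells exposed to compound for 48 h before the readout; nearly all actives have a fitted effect of over 70% in size.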 A digest of the protocol: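 Metabolically active cells were quantified by ATP-dependent luminescence (CellTiter-Glo, 15 min at room temperature) following 48 h treatment. Cells had been plated at 500-1,000 per well and settled for 5 h beforehand.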

Assay [18] is described as follows: qHTS of pediatric cancer cell lines to identify multiple opportunities for drug repurposing: Confirmatory screen for BT-12 cells (AID 1347112). Also: potency is read from the fitted curve at half-maximal effect; nearly all actives have a fitted effect of over 55% in size. The procedure, abridged: as §1

Structures are written as SMILES. Records with an inconclusive call do not appear. Activity calls are given as the source filed them. Calls follow the shape of the dose curve; as a rule, active = well fitted curve in the direction sought with a large enough effect; inconclusive = small, poorly fitted or top-dose-only effect, or another doubt; inactive = no such curve, though single readings can be large; an effect the other way counts as inactive or inconclusive.

`NS(=O)(=O)c1ccc(NC2=CC(=O)c3ccccc3C2=O)cc1`: the Potency entry in [1], in [5], in assay [6], in assay [7], in [8] and in assay [9] was “inactive” throughout. The Potency in [2] is 11.8 µM (active); in assay [3], 30.4 µM (active); in assay [4], 1.09 µM (active).

For the compound `NC(=O)c1ccc2nc(-c3ccc(Oc4ccc(Cl)cc4)cc3)[nH]c2c1`, the Potency result in assay [10], in assay [2], in [3], in assay [11], in assay [12] and in assay [6] was “inactive” in each case. The Potency entry in assay [7], in [8] and in assay [9] was “inactive” throughout. Also, the Potency in assay [4] was 2.43 µM (active).

Turning to `COCCOC(=O)C1=C(C)NC2=C(C(=O)CC(c3ccccc3OC)C2)C1c1cccc(O)c1` (stereo not drawn), the Potency in assay [10] was 18.7 µM (active); in [3], 13.6 µM (active); in assay [13], 13.2 µM (active); in assay [5], 19.3 µM (active); in assay [14], 18.7 µM (active); in [6], 14.8 µM (active). Moreover, the Potency result in assay [4] and in assay [7] was “inactive” each time.

For the compound `OC[C@H]1O[C@@H](Oc2cc(O)cc(C=Cc3ccc(O)cc3)c2)[C@H](O)[C@@H](O)[C@H]1O`, the Potency entry in assay [10], in assay [1], in assay [2], in assay [13], in assay [4] and in assay [12] was “inactive” each time. Also, the Potency result in assay [14], in assay [6], in assay [7], in assay [8] and in assay [9] was “inactive” each time.

For the compound `CN(C)Cc1ccc(-c2nc3cccc4c3n2CCNC4=O)cc1`, the Potency in [10] was 16.6 µM (active); in assay [3], 21.5 µM (active); in assay [11], 23.5 µM (active); in assay [14], 16.6 µM (active). Further, the Potency entry in assay [12], in assay [6], in assay [8] and in [9] was “inactive” throughout.

As for `CNC(=O)c1ccccc1Sc1ccc2c(C=Cc3ccccn3)n[nH]c2c1`, the Potency result in assay [1] and in [7] was “inactive” each time. Besides, the Potency is 14.8 µM (active) in [2]; 16.6 µM (active) in assay [11]; 0.743 µM (active) in assay [13]; 19.3 µM (active) in assay [4]; 14.8 µM (active) in assay [12]; 21.7 µM (active) in assay [5].

Regarding `Cc1cccc(Nc2nc(-c3ccncc3)cs2)c1`, the Potency result in [1], in assay [2], in assay [3], in assay [11], in assay [12] and in assay [6] was “inactive” throughout. The Potency entry in assay [7] and in [8] was “inactive” each time. In addition, the Potency in assay [5] is 21.7 µM (active).

Turning to `CC(C(=O)O)c1ccc(-c2ccccc2)c(F)c1` (stereo not drawn), the Potency result in assay [10], in assay [13], in assay [4], in assay [12] and in assay [6] was “inactive” throughout. For the same compound, the Potency is 24.1 µM (active) in assay [3] and 26.4 µM (active) in [11].

Turning to `O=C1Nc2ccc(Cl)cc2C(C#CC2CC2)(C(F)(F)F)O1` (stereo not drawn), the Potency result in [10], in assay [12], in assay [7] and in [8] was “inactive” in each case. Moreover, the Potency in [2] is 20.9 µM (active); in assay [5], 21.7 µM (active); in assay [14], 41.8 µM (active).

`C[C@]12CC[C@@H]3c4ccc(O)cc4C[C@@H](CCCCCCCCCS(=O)CCCC(F)(F)C(F)(F)F)[C@H]3[C@H]1CC[C@H]2O` (stereo partly drawn): the Potency result in [10], in assay [1], in assay [11] and in assay [7] was “inactive” in each case.

Take `C=CCc1ccc(O)c(-c2ccc(O)c(CC=C)c2)c1`: the Potency result in [10], in assay [1], in [12] and in [7] was “inactive” each time. Also, the Potency is 18.7 µM (active) in [2], 24.3 µM (active) in assay [5] and 18.7 µM (active) in [6].

In the case of `COC(=O)N[C@H](C(=O)N1CCC[C@@H]1c1ncc(-c2ccc(-c3ccc(-c4cnc([C@@H]5CCCN5C(=O)[C@@H](NC(=O)OC)C(C)C)[nH]4)cc3)cc2)[nH]1)C(C)C`, the Potency in [10] was 26.4 µM (active); in [2] it was 18.7 µM (active); in [4] it was 34.3 µM (active); in assay [12] it was 23.5 µM (active); in assay [14] it was 33.2 µM (active). Further, the Potency entry in [3] and in [7] was “inactive” each time.

As to `Oc1ccc(C2CCN(c3ccnc4ccccc34)CC2)cc1O`, the Potency in assay [10] was 23.5 µM (active); in assay [13] it was 18.7 µM (active); in assay [4], 7.69 µM (active); in assay [5], 17.2 µM (active); in assay [15], 16.5 µM (active); in assay [16], 2.61 µM (active). In addition, the Potency in assay [17] was 18.5 µM (active); in [18], 13.1 µM (active). For the same compound, the Potency entry in assay [2], in assay [12], in assay [6] and in [7] was “inactive” in each case.

On to `Clc1cc(Cl)cc(CNc2ncncc2-c2ccc3c(c2)OCO3)c1`, for which the figures for the Potency in assay [10] and in assay [2] were 11.8 µM (active) and 16.6 µM (active), respectively. Moreover, the Potency entry in assay [1], in [7] and in assay [8] was “inactive” throughout.

Regarding `CN(C[C@@H]1COCCO1)S(=O)(=O)Nc1ccc2ccc3ncc(-c4cnn(C)c4)cc3c(=O)c2c1`, the Potency was 7.43 µM (active) in assay [10]; 17.1 µM (active) in [3]; 14.8 µM (active) in assay [13]; 14.8 µM (active) in [12]; 1.22 µM (active) in [5]. Also, the Potency result in [6], in assay [7] and in assay [8] was “inactive” throughout.

On to `COC(=O)[C@@H]1[C@H]2C[C@H]3c4[nH]c5ccccc5c4CCN3C[C@@H]2CC[C@@H]1O`, for which the Potency result in [10], in assay [1], in [3], in assay [11], in assay [13] and in [4] was “inactive” each time. Further, the Potency result in assay [12], in assay [5], in assay [14], in assay [6], in assay [7] and in assay [8] was “inactive” each time. The Potency result in assay [9] was “inactive”.

These data come from PubChem BioAssay (NCATS).
